This is an account of results in PubChem BioAssay AID624141 (Broad Institute, 2012).

SMILES strings stand for the structures. Screen size: about 17,000 compounds; about 260 (1.5%) were called active. This is one part of a sample in which actives are shown more often than they occur.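 How the source made its calls: active means spot fluorescence over background with P-value below 7% in all four replicate spots, showing protein binding; inactive means the rest.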

Myc proto-oncogene protein (Homo sapiens), sequence (P01106 whole entry, looked up): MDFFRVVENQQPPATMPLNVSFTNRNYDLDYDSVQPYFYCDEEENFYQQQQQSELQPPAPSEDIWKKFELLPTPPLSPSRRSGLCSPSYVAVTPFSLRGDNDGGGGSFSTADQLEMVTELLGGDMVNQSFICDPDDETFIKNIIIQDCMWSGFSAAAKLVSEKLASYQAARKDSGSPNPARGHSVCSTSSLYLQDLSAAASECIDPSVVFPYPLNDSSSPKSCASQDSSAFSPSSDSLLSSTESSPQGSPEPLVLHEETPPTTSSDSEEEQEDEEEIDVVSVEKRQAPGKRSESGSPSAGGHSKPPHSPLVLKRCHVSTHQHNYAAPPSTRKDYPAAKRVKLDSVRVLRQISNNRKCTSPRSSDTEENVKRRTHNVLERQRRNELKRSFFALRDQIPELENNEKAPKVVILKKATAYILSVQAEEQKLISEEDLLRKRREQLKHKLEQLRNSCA

The experiment addresses Myc proto-oncogene protein (Homo sapiens) (UniProt P01106). As to the kind of experiment: small molecules binding His-tagged c-Myc – biochemical, small molecule microarray, anti-His fluorescence, primary screen (AID 624141).
Turning to `O=C(COc1ccc(C(=O)Nc2ccccc2Cl)cc1)Nc1ccc(Oc2ccccc2)cc1`, the result was inactive.
Under `C[C@H](CO)N1C[C@H](C)[C@@H](CN(C)Cc2ccc(C(F)(F)F)cc2)Oc2ccc(NC(=O)CCN3CCOCC3)cc2C1=O` stands “inactive”; under `Cc1noc(C)c1S(=O)(=O)Nc1cccc2c1O[C@@H](CN(C)S(=O)(=O)c1cn(C)cn1)[C@@H](C)CN([C@H](C)CO)C2=O`, “inactive”; under `O=C(c1ccc(F)cc1)C1CCN(CCCCc2ccccc2)CC1`, “inactive”.
Under `C[C@H]1CN([C@@H](C)CO)C(=O)c2cccc(NC(=O)c3cnccn3)c2O[C@H]1CN(C)S(=O)(=O)c1cn(C)cn1` stands “inactive”.
To `C[C@H]1CN([C@@H](C)CO)C(=O)c2cc(NC(=O)Cn3cnnn3)ccc2O[C@@H]1CN(C)S(=O)(=O)c1cccs1` belongs “inactive”; to `CC(C)NC(=O)N(C)C[C@H]1OCCCC[C@@H](C)Oc2ccc(NS(C)(=O)=O)cc2C(=O)N([C@H](C)CO)C[C@H]1C`, “inactive”; to `C=CC1c2cc(O)c(OC)cc2CCN1Cc1cccc(OC(F)(F)F)c1` (centres undefined), “inactive”.
With `C[C@H](CO)N1C[C@H](C)[C@H](CN(C)Cc2ccc(C(F)(F)F)cc2)Oc2c(NC(=O)C3CCOCC3)cccc2C1=O`, the compound was classed as inactive.
To `C[C@H](CO)N1C[C@H](C)[C@@H](CN(C)S(=O)(=O)c2cccs2)Oc2ccc(NC(=O)Nc3cccc4ccccc34)cc2CC1=O` belongs “inactive”; to `O=C(C1=C[C@H](c2csc3ccccc23)C[C@H](OCc2ccc(CO)cc2)O1)N1CCCCC1`, “active”; to `CCO[C@H]1OC(C(=O)O)=C[C@@H](C2CCCCC2)[C@@H]1CCCO`, “inactive”.
Under `CN(CC(=O)O)S(=O)(=O)c1ccc(F)c2ccccc12` stands “inactive”; under `COc1ccccc1N(CC(=O)N1CCCCC1)S(C)(=O)=O`, “inactive”.
`Cc1nc(SCC(N)=O)c(C(N)=O)c(C)c1C`: the call was inactive.
Under `Cc1noc(C)c1S(=O)(=O)Nc1ccc2c(c1)C(=O)N([C@H](C)CO)C[C@H](C)[C@H](CN(C)C(=O)CCC(F)(F)F)OCCCC[C@H](C)O2` stands “active”; under `CC(C)C[C@](O)(C(=O)OCc1ccc(O[C@@H]2O[C@H](CO)[C@@H](O)[C@H](O)[C@H]2O)cc1)[C@H](O)C(=O)OCc1ccc(O[C@@H]2O[C@H](CO)[C@@H](O)[C@H](O)[C@H]2O)cc1`, “inactive”.
Consider `COC(=O)C(CC#Cc1ccc2c(c1)[C@]1(C(=O)N2)[C@H](c2ccccc2OCCO)N2[C@H](c3ccccc3)[C@H](c3ccccc3)OC(=O)[C@H]2[C@@H]1C(N)=O)C(=O)OC`, for which the compound was called inactive.
To `Cc1ccc(-n2c(SCC(=O)Nc3ccccc3F)nnc2-c2ccccc2)cc1C` belongs “inactive”.
